Records with an inconclusive call do not appear. Entries that show only a call come without a potency. Active and inactive are the calls of the source. Calls follow the shape of the dose curve; as a rule, active = well fitted antagonist curve with a large enough effect in the main read-out, with a control signal flat; inconclusive = small, poorly fitted or top-dose-only effect; inactive = no such curve, though single readings can be large or run the other way.

Results on 40 compounds are retold here after PubChem BioAssay AID1489 (National Center for Advancing Translational Sciences (NCATS), 2009).

Sequence of Neuropeptide S receptor (Homo sapiens) (Q6W5P4 whole entry, looked up): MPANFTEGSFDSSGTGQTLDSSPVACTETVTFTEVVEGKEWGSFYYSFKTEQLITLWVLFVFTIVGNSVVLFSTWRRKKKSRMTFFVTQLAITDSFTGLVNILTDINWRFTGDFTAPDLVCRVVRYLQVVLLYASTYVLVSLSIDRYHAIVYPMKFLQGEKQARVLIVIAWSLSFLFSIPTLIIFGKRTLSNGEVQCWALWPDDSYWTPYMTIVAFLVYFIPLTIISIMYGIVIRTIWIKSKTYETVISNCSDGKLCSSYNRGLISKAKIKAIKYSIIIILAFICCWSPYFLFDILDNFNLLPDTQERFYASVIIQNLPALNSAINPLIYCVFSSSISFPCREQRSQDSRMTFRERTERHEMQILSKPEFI

This experiment deals with Neuropeptide S receptor (Homo sapiens) (UniProt Q6W5P4). Put plainly: Confirmation Concentration-Response Assay for Antagonists of the Neuropeptide S Receptor: Calcium Signal Transduction. The note with it: CHO-NPSR cells, NPS-induced calcium flux, FDSS; series mostly up to 19.3 µM. An excerpt:
NIH Chemical Genomics Center [NCGC] NIH Molecular Libraries Probe Production centers Network [MLPCN] MLPCN Grant: X01-DA026210-01 Assay Submitter (PI): Heilig, Markus Alexander NCGC Assay Overview: Neuropeptide S receptor (NPSR), previously known as GPR154, is a recently de-orphanized G protein coupled receptor. Its endogenous ligand is the 20 amino acids peptide Neuropeptide S (NPS). […] NPS and its receptor are found in various tissues. Specifically they are highly expressed in brain areas that have been implicated in modulation of arousal, stress and anxiety. Central administration of NPS in mice produces an unusual profile of activity by inducing wakefulness and arousal, while at the same time suppressing anxiety. Therefore, NPSR may represent a novel drug target for the treatment of sleep and anxiety disorders. To identify NPSR antagonists, we developed a cell-based assay with transfected NPS receptor. NPS can stimulate the production of cAMP as well as release intracellular calcium in Chinese hamster ovary cells stably expressing NPS receptor. This change in intracellular calcium can be detected using a calcium indicator dye on a calcium imaging plate reader system (FDSS).
NCGC Assay Protocol Summary: A Chinese hamster ovary (CHO) cell line stably expressing the NPS receptor (CHO-NPSR) was obtained from Dr. Heilig lab at NIAAA and maintained in F-12 Kaighn's media (Invitrogen, Carlsbad, CA, 21127) supplemented with 10 % FBS, 100 units/ml penicillin, 100 ug/ml streptomycin and 250 ug/ml geneticin at 37C, 5% CO2 in a humidified atmosphere. Before the assay, aliquots of cells were frozen and stored at -135C. The assay was performed on a FDSS-7000 kinetic plate reader in 1536-well format. For both agonist (1-220s) and antagonist (221-400s) phases, the maximums of kinetic fluorescence responses were converted separately into text files using the instrument's software data export utility. Data for agonist response were normalized to the controls for basal activity (DMSO only) and 100% activation (NPS). […] AC50 values were determined from concentration-response data modeled with the standard Hill equation. NPS 1536-well FDSS assay protocol: (1) Frozen CHO-NPSR cells were thaw, washed once with fresh media and resuspended in F-12 Kaighn's media supplemented with 10 % FBS, 100 units/ml penicillin and 100 ug/ml streptomycin. Cells were plated at 3 ul/well (1200 cells) to black, clear-bottom, tissue-culture treated 1536-well plates, and then cultured at 37C, 5 % CO2 for 16 to 30 hours. (2) Add 3 ul of calcium dye (from High Performance PBX Calcium Assay Kit, BD Biosciences). The calcium dye was prepared according to the manufactory's instruction. (3) Incubation at 37C, 5 % CO2 for 60 to 120 min. (4) Load plates to FDSS-7000. The following steps were performed on FDSS-7000. (5) Record fluorescent background (Ex 480 nm, Em 520-560 nm) for 10 s. (6) Add 23 nl/well of compound in DMSO solution. The final titration for each compound was between 0.6 nM and 46 uM. Record agonist response for 210 s. (7) Add 2 ul of stimulation reagent (1X HBSS buffer, 0.1% BSA, 60 nM NPS). Record antagonist response for 140 s. Keywords: MLSMR, MLPCN, NIH Roadmap, qHTS, NCGC, NPS, Neuropeptide S Antagonists
A general note: Calcium flux is commonly read through the fluorescence of an indicator in the cells.
With `Oc1ccc(N=Nc2nccs2)c(O)c1`, the Potency entry was “inactive”.

With `CC1CCCc2sc3nc(N4CCN(CCO)CC4)n4ncnc4c3c21` (stereo not given), the Potency result is “inactive”.

As to `O=C1CC(NCc2ccncc2)C(=O)N1c1ccccc1` (stereo not given), the Potency result is “inactive”.

With `O=[N+]([O-])c1cc2c(cc1/C=N/n1c(-c3ccccc3)n[nH]c1=S)OCO2`, the Potency entry was “inactive”.

As for `Cc1ccc(NC(=S)NNC(C)(C)C)cc1`, the Potency result was “inactive”.

As for `CN(C)c1ccc(N2CN=C3SCC(=O)N3C2)cc1`, the Potency entry was “inactive”.

Take `CC1(C)Cc2c(c(N3CCOCC3)nc3sc4c(NCC5CCCO5)nnnc4c23)CS1` (stereo not given): the Potency entry is “inactive”.

Consider `CCCCOc1ccc(OCCCN2CCOCC2)cc1`, for which the Potency result was “inactive”.

With `NC(=O)OCC(COC(N)=O)c1ccccc1`, the Potency result is “inactive”.

Consider `Brc1ccc(CSc2ncn[nH]2)cc1`, for which the Potency entry is “inactive”.

For `CC(=O)c1sc(N/N=C\c2ccccc2O)nc1C`, the Potency is 1.12 µM (active).

With `CCC(Sc1ccc2nnc(-c3cccnc3)n2n1)C(=O)O` (stereo not given), the Potency entry was “inactive”.

For the compound `CN(Cc1cc(=O)[nH]c2ccccc12)C(=O)c1ccccc1`, the Potency result is “inactive”.

Turning to `NC(=S)N/N=C/c1ncc(C(F)(F)F)cc1Cl`, the Potency result is “inactive”.

Turning to `Cn1c(C(=O)NCCN2CCc3ccccc3C2)cc2c(=O)[nH]c3ccccc3c21`, the Potency entry is “inactive”.

Take `O=C(CSc1n[nH]c(-c2cccnc2)n1)Nc1ccnc2ccccc12`: the Potency result is “inactive”.

`Cc1ccc(S(=O)(=O)Nc2cccc3ncccc23)s1`: the Potency was 3.16 µM (active).

Consider `C(=N\Nc1nc(-c2ccccn2)nc2ccccc12)/c1ccccc1`, for which the Potency entry is “inactive”.

As for `Cc1nnc(NC(=O)c2cccc(S(=O)(=O)N3CCc4ccccc43)c2)s1`, the Potency entry is “inactive”.

As to `O=C(CSC1=NCCS1)Nc1ccnc2ccccc12`, the Potency result is “inactive”.

Consider `Cc1ccc(Cn2cc(SCC(=O)Nc3nccs3)c3ccccc32)cc1`, for which the Potency entry is “inactive”.

Take `c1ccc(-c2ccc(-c3nc(-c4cccnc4)no3)cc2)cc1`: the Potency entry is “inactive”.

With `N#Cc1cnn(-c2ncnc3sc4c(c23)CCCC4)c1N`, the Potency entry is “inactive”.

`COc1cccc(N2CCN(c3ncnc4c3[nH]c3ccc(F)cc34)CC2C)c1` (stereo not given): the Potency is 0.631 µM (active).

On to `O=C(O)CCCCCNc1nc(=S)[nH]c2ccccc12`, for which the Potency result was “inactive”.

As for `Nn1c(COc2ccccc2)nnc1SCc1cc(=O)[nH]c2ccccc12`, the Potency result is “inactive”.

For the compound `CC(=O)c1sc(-c2ccccc2)cc1NS(=O)(=O)c1ccccc1`, the Potency result was “inactive”.

On to `CCCN1C(=O)/C(=C\C=C2/C=CN(CC)c3ccccc32)SC1=S`, for which the Potency entry is “inactive”.

Take `Cn1nc(-c2ccc(Cl)cc2)nc2c(=O)n(C)c(=O)nc1-2`: the Potency result is “inactive”.

As for `S=C(Nc1ccccc1)Nc1nccs1`, the Potency result was “inactive”.

For `O=C1Nc2ccc(S(=O)(=O)N3CCCC3C(=O)O)c3cccc1c23` (stereo not given), the Potency result is “inactive”.

In the case of `O=C(O)c1cccc(Nc2ncnc3ccccc23)c1`, the Potency entry is “inactive”.

As to `CC(=O)n1nc2nc(C)cc(C)c2c1N`, the Potency result was “inactive”.

`N#CC(C#N)=c1ccc2c(c1)NC1(CCCCC1)N=2`: the Potency entry was “inactive”.

As for `O=C(/C(=C/c1ccc(Cl)cc1)c1nc2ccccc2[nH]1)c1cccs1`, the Potency is 8.91 µM (active).

Turning to `CN(C)C(=S)N=Nc1[nH]c2ccccc2c1O`, the Potency result was “inactive”.

`COc1ccc(N(CC(=O)Nc2cccc(SC)c2)S(C)(=O)=O)cc1Cl`: the Potency entry was “inactive”.

With `O=C(Nc1nccs1)C1CCCN1S(=O)(=O)c1ccc(Cl)cc1` (stereo not given), the Potency entry is “inactive”.

As for `O=C(N1CCOCC1)C1(c2ccc(Cl)cc2)CCCC1`, the Potency entry was “inactive”.

For `CCC(c1nnnn1C1CCCC1)N1CCN(c2ccccc2)CC1` (stereo not given), the Potency entry was “inactive”.
